From PubChem
The list is not random: actives were taken first. Their share in the collection is about 4.6%.
hgDAF12 agonist – agonists of H. glycines DAF-12 nuclear receptor; AID 687014; HEK293 GAL4-hgDAF12 UAS-luciferase reporter, agonist luminescence; normalized to butyrate control; activation, % at 6.8 µM; actives 1.8% (n = 370,000);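 active means activation above a cutoff set at the mean of all screened compounds plus 3 SD, cut at about 10% in these data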;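 further: 0% = DMSO wells and 100% = sodium butyrate wells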
ssDAF-12 act – activators of S. stercoralis DAF-12 nuclear receptor; actives 1% (n = 370,000); activation, % at 6.8 µM; HEK293 ssDAF-12/GRIP1 lit1-tk-luc reporter, luminescence; % of 3 µM dafachronic acid response; AID 652126;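 active means activation above the mean over all tested compounds plus 3 SD, cut at about 0.9% in these data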;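 further: 0% = DMSO-only wells and 100% = 3 µM delta7-dafachronic acid wells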
DAX1 inh-1 – DAX1 (NR0B1) inhibition, primary screen; HEK293T StAR-luciferase reporter, SF-1/DAX-1 repression relief; AID 652010; inhibition, % at 6.8 µM; actives 1.1% (n = 370,000);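 active means inhibition above the mean over all tested compounds plus 3 SD, cut at about 3.6% in these data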;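 further: 0% = DAX-1 cells with DMSO and 100% = cells lacking DAX-1 with DMSO; higher inhibition means more luminescence from relief of DAX-1 repression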
Wee1 degr inh – human Wee1 degradation inhibition, primary screen | HeLa Luc-Wee1K328M stability, luciferase luminescence; 100% = proteasome inhibitor MG132 effect | reporter increase, % at 5 µM | actives 1.2% (n = 220,000);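 active means activation above the mean of all tested compounds plus 3 SD, set per screening run, cut at about 8.8% in these data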;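 further: cells exposed to compound for 20 h before luminescence read; 0% = DMSO alone and 100% = MG132 at 30 µM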
DAX1 inh-2 – inhibits human nuclear receptor DAX1 | P51843 | HEK293 Gal4-DAX1 luciferase reporter, luminescence | inhibition, % at 6.75 µM | actives 0.99% (n = 340,000) | AID 504766;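 active means inhibition above the mean over all tested compounds plus 3 SD, cut at about 4.2% in these data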;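 further: 0% = DAX1-transfected cells with DMSO and 100% = empty-vector control cells with DMSO; inhibition shows as a rise in luminescence from relieved DAX1 repression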
Target sequence (P51843 207-470 limits assumed): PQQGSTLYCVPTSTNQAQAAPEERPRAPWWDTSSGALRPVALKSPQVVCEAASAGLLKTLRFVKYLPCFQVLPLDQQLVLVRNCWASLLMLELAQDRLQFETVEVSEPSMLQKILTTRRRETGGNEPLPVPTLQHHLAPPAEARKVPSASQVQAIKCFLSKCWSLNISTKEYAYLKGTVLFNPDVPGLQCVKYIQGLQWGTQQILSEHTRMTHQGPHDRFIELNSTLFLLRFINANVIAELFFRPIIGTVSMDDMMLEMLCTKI
hcDAF-12 act – activators of H. contortus DAF-12 nuclear receptor; HEK293 hcDAF-12 lit1-tk-luc reporter, luminescence; 0% DMSO, 100% Δ7-dafachronic acid; activation, % at 6.8 µM; actives 1.4% (n = 370,000);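 active means activation above the mean of all tested compounds plus 3 SD, cut at about 5.5% in these data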;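 further: 100% = response to 3 µM Δ7-dafachronic acid high control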
Wee1 stab conf – human Wee1 degradation inhibition, confirmation; shares compounds with Wee1 degr inh; activation, % at 5 µM; actives 4% (n = 1,100); HeLa Luc-Wee1K328M degradation, luminescence; vehicle 0%, proteasome-blocked wells 100%; AID 1410; in the data active means activation above about 8.9%
DAX1 conf – confirmation of human DAX1 (NR0B1) inhibitors | shares compounds with DAX1 inh-1 | inhibition, % at 6.8 µM | AID 652134 | actives 87% (n = 2,400) | HEK293T StAR-promoter luciferase reporter, SF-1/DAX-1 repression;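 active means inhibition above the average of every tested compound plus 3 SD, cut at about 3.8% in these data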;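 further: 0% = DAX-1 cells with DMSO and 100% = no DAX-1 control cells with DMSO; active compounds raise luminescence by relieving repression of the StAR reporter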
SF1 AF2mut Luc – nonselective inhibitor or artifact in SF-1 mutant DAX1 counter-screen; shares compounds with DAX1 inh-1; HEK293 StAR-luciferase, SF-1 AF2 mutant, luminescence; inhibition, % at 6.8 µM; actives 78% (n = 2,400); AID 652136;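 active means inhibition above the mean of all tested compounds plus 3 SD, cut at about 3% in these data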;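 further: 0% = DAX-1 transfected cells with DMSO and 100% = cells without DAX-1 with DMSO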
LXRb hcDAF ctr – counter-screen for hcDAF-12 agonists: agonists of human LXR-beta; shares compounds with hcDAF-12 act; HEK293 Gal4-LXR tk-luc reporter, luminescence, 24 h; normalized: DMSO 0%, positive control 100%; activation, % at 6.8 µM; 3,400 tested, under 10 active;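 active means mean percent activation of the reporter above a cutoff set as the average over tested compounds plus their standard deviation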
hcDAF12 conf – hcDAF-12 agonism, confirmation assay | actives 61% (n = 3,400) | activation, % at 6.8 µM | HEK293 hcDAF-12 lit1-tk-luc reporter, luminescence; % of Δ7-dafachronic acid response | shares compounds with hcDAF-12 act;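 active means mean activation across triplicate tests above the threshold derived from the earlier primary screen, cut at about 5.5% in these data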;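 further: 0% = DMSO only wells and 100% = 3 µM Δ7-dafachronic acid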
Numbers without * were called inactive.

Screening O=c1cc(/C=C/c2ccccc2)oc2ccccc12 returned hgDAF12 agonist 12*, ssDAF-12 act 1.6*, DAX1 inh-1 3.7*, Wee1 degr inh 12*, DAX1 inh-2 1, hcDAF-12 act 6.9*, Wee1 stab conf 5, LXRb hcDAF ctr 1 and hcDAF12 conf 9.4*.
O=C(Oc1ccccc1F)c1ccc2c(=O)n3c(nc2c1)CCC3 was read as hgDAF12 agonist 3, ssDAF-12 act -1, DAX1 inh-1 -1, DAX1 inh-2 1 and hcDAF-12 act -1.
Screening Nc1nc2ccc(C(=O)Nc3ccccc3)cc2s1 returned hgDAF12 agonist 11*, ssDAF-12 act 1.9*, DAX1 inh-1 1, Wee1 degr inh 15*, DAX1 inh-2 3, hcDAF-12 act 11*, Wee1 stab conf 3, LXRb hcDAF ctr 1 and hcDAF12 conf 7.7*.
`COC(=O)c1cnc(N2CCCN(S(=O)(=O)c3ccccc3)CC2)nc1C(F)(F)F` gave hgDAF12 agonist -4, ssDAF-12 act -1, DAX1 inh-1 -1, Wee1 degr inh -1, DAX1 inh-2 0 and hcDAF-12 act -1.
`O=C(Nc1ccc2c(c1)CCC2)c1ccc(F)cc1` gave hgDAF12 agonist 20*, ssDAF-12 act 1, DAX1 inh-1 5.7*, Wee1 degr inh 17*, DAX1 inh-2 0, hcDAF-12 act 6.7*, Wee1 stab conf -2, DAX1 conf 13*, SF1 AF2mut Luc 5.4*, LXRb hcDAF ctr 2 and hcDAF12 conf 6.6*.
Cc1cc(C)c(C)c(S(=O)(=O)NCC(=O)NCC2CCCCC2)c1C was read as hgDAF12 agonist -1, ssDAF-12 act -1, DAX1 inh-1 0, DAX1 inh-2 0 and hcDAF-12 act -2.
Screening COc1cccc(-c2csc(NC3OC(=O)c4c3ccc(OC)c4OC)n2)c1 (configuration not stated) returned hgDAF12 agonist 3, ssDAF-12 act 0, DAX1 inh-1 0, Wee1 degr inh 1 and hcDAF-12 act 4.
COc1ccc(Oc2nc(-c3cccnc3)nc3ccccc23)cc1 was read as hgDAF12 agonist 1, ssDAF-12 act 0, DAX1 inh-1 0, Wee1 degr inh -2, DAX1 inh-2 0 and hcDAF-12 act 0.
Nc1c2c(nc3sc4c(c13)CCCC4)-c1ccccc1CC2 was read as hgDAF12 agonist 10, ssDAF-12 act 1.1*, DAX1 inh-1 3, Wee1 degr inh 18*, DAX1 inh-2 3, hcDAF-12 act 7.6*, Wee1 stab conf 1, LXRb hcDAF ctr 2 and hcDAF12 conf 11*.
`CC(C)C(=O)Nc1cccc(-c2cn3ccsc3n2)c1` gave hgDAF12 agonist 4, ssDAF-12 act -1, DAX1 inh-1 0, Wee1 degr inh -2, DAX1 inh-2 -1 and hcDAF-12 act -1.
